{"source": "PubChem BioAssay AID2061166", "about": "(Soto Lab, Mitchell Center for Alzheimers Disease and …, 2025)", "note": "The source made the active and inactive calls.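 Rule for the calls: active = mean tau seeding fluorescence area under 1% of vehicle, meaning inhibition above a set limit; inactive = the rest.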", "data": [{"target": "Microtubule-associated protein tau (Homo sapiens) (UniProt P10636)", "sequence (P10636 whole entry, looked up)": "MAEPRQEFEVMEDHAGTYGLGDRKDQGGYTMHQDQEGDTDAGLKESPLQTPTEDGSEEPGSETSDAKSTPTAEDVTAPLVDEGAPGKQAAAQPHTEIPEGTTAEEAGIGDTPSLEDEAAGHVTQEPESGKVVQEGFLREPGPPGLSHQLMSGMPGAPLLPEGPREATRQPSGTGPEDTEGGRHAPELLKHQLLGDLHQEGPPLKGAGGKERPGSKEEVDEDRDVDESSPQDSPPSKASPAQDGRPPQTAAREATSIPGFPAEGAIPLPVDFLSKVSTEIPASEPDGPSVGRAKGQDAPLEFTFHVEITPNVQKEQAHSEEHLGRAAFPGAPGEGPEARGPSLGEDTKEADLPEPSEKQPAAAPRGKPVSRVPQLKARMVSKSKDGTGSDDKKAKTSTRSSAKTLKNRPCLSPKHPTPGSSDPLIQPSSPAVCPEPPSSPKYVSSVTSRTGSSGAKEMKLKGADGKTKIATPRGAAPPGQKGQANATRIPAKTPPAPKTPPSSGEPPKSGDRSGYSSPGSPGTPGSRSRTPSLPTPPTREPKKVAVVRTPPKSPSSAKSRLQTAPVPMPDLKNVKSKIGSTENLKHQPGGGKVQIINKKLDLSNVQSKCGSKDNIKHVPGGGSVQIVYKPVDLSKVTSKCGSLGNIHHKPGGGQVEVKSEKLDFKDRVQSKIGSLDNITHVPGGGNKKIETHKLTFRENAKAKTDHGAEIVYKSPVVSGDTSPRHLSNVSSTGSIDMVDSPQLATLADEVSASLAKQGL", "test": "blockers of AD brain-seeded tau fibril growth – biochemical, seed amplification, ThT fluorescence, primary screen (AID 2061166)", "conditions": "Recombinant tau seeded by AD brain, ThT fluorescence AUC; at 100 µM; stronger effect = higher value", "values": [{"compound": "O=C(OC1CC2CCC(C1)[N+]21CCCC1)C(O)(c1ccccc1)c1ccccc1", "note": "(stereo not drawn)", "inhibition": "16.5% (inactive)"}, {"compound": "Cc1c(C(=O)NN2CCCCC2)nn(-c2ccc(Cl)cc2Cl)c1-c1ccc(Cl)cc1", "inhibition": "50.7% (inactive)"}, {"compound": "CC1(C)CCC2(C(=O)O)CCC3(C)C(=CCC4C5(C)CCC(O)C(C)(CO)C5CCC43C)C2C1", "note": "(stereo not drawn)", "inhibition": "65% (inactive)"}, {"compound": "COC1C(=O)C2(C)C(OC)CC3OCC3(OC(C)=O)C2C(OC(=O)c2ccccc2)C2(O)CC(OC(=O)C(O)C(NC(=O)OC(C)(C)C)c3ccccc3)C(C)=C1C2(C)C", "note": "(stereo not drawn)", "inhibition": "10.4% (inactive)"}, {"compound": "CNCCC(Oc1cccc2ccccc12)c1cccs1", "note": "(stereo not drawn)", "inhibition": "48.5% (inactive)"}, {"compound": "O=NN(CCCl)C(=O)NC1CCCCC1", "inhibition": "14.1% (inactive)"}, {"compound": "CCN(C(=O)c1c(O)c2c(Cl)cccc2n(C)c1=O)c1ccccc1", "inhibition": "20% (inactive)"}, {"compound": "CCCOC(C(=O)OC1CCN(C)CC1)(c1ccccc1)c1ccccc1", "inhibition": "26.4% (inactive)"}, {"compound": "Nc1nc(Cl)nc2c1ncn2C1CC(O)C(CO)O1", "note": "(stereo not drawn)", "inhibition": "-52.8% (inactive)"}, {"compound": "CC1(C)OC2COC3(COS(N)(=O)=O)OC(C)(C)OC3C2O1", "note": "(stereo not drawn)", "inhibition": "20.5% (inactive)"}, {"compound": "CC(C)(Sc1cc(C(C)(C)C)c(O)c(C(C)(C)C)c1)Sc1cc(C(C)(C)C)c(O)c(C(C)(C)C)c1", "inhibition": "23% (inactive)"}, {"compound": "Cc1ccc(C(C)C)cc1O", "inhibition": "10.5% (inactive)"}, {"compound": "CCCCCCCCCC(=O)O", "inhibition": "0.189% (inactive)"}, {"compound": "CNc1ccc2nc3ccc(=[N+](C)C)cc-3sc2c1", "inhibition": "100% (active)"}, {"compound": "CCC(=O)NCCC1CCc2ccc3c(c21)CCO3", "note": "(stereo not drawn)", "inhibition": "-20.8% (inactive)"}, {"compound": "Cc1cc(=O)n(-c2ccccc2)n1C", "inhibition": "8.96% (inactive)"}, {"compound": "CC1(C)SC2C(NC(=O)C(N)c3ccc(O)cc3)C(=O)N2C1C(=O)O", "note": "(stereo not drawn)", "inhibition": "-6.81% (inactive)"}, {"compound": "C[N+](C)(C)CCO", "inhibition": "13.4% (inactive)"}, {"compound": "Clc1cccc(Cl)c1NC1=NCCN1", "inhibition": "-11.7% (inactive)"}, {"compound": "C=CCc1ccc(O)c(-c2ccc(O)c(CC=C)c2)c1", "inhibition": "93.5% (inactive)"}, {"compound": "COc1ccc(Cl)cc1C(=O)NCCc1ccc(S(=O)(=O)NC(=O)NC2CCCCC2)cc1", "inhibition": "-30.9% (inactive)"}, {"compound": "Brc1cccc(-c2cc(-c3ccc4c(c3)OCO4)[nH]n2)c1", "inhibition": "-25.9% (inactive)"}, {"compound": "CC1COc2c(N3CCN(C)CC3)c(F)cc3c(=O)c(C(=O)O)cn1c23", "note": "(stereo not drawn)", "inhibition": "-27.6% (inactive)"}, {"compound": "Oc1cc(O)c2c(c1)OC(c1ccc(O)c(O)c1)C(O)C2", "note": "(stereo not drawn)", "inhibition": "88.6% (inactive)"}, {"compound": "COc1cc(C=CC(=O)CC(=O)C=Cc2ccc(O)c(OC)c2)ccc1O", "inhibition": "86.4% (inactive)"}, {"compound": "N=c1ccc2nc3ccc(N)cc3sc-2c1", "inhibition": "100% (active)"}, {"compound": "C#CCC(Cc1cnc2nc(N)nc(N)c2n1)c1ccc(C(=O)NC(CCC(=O)O)C(=O)O)cc1", "note": "(stereo not drawn)", "inhibition": "-3.35% (inactive)"}, {"compound": "CN1CC(C(=O)NC2(C)OC3(O)C4CCCN4C(=O)C(Cc4ccccc4)N3C2=O)CC2c3cccc4[nH]cc(c34)CC21", "note": "(stereo not drawn)", "inhibition": "34.2% (inactive)"}, {"compound": "O=c1cc(-c2ccccc2)oc2cc(O)c(O)c(O)c12", "inhibition": "97.6% (inactive)"}, {"compound": "COc1ccc2[nH]cc(CCNC(C)=O)c2c1", "inhibition": "-15.9% (inactive)"}, {"compound": "O=C(O)c1ccccc1O", "inhibition": "11.4% (inactive)"}, {"compound": "CCN(CC)CCNC(=O)c1c(C)[nH]c(/C=C2\\C(=O)Nc3ccc(F)cc32)c1C", "inhibition": "98.6% (inactive)"}, {"compound": "CC12CC3(O)OC(O1)C1(COC(=O)c4ccccc4)C3CC21OC1OC(CO)C(O)C(O)C1O", "note": "(stereo not drawn)", "inhibition": "-50% (inactive)"}]}]}
